Screening data (PubChem)
aSyn UTR inh – MLPCN primary screen, SNCA 5' untranslated region; alpha-synuclein 5'UTR reporter, inhibitor activity; inhibition, % (tested at 7.5 µM); 0.82% of 300,000 active; AID 1813; in the data active = inhibition above about 60%; inconclusive = no clear call, values can overlap the other calls;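 note: H4 neuroglioblastoma cells stably carrying SNCA 5'UTR luciferase fusion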
Shn3 inh set2 – inhibitors of Schnurri-3 3'UTR reporter in osteoblasts. Clone20 osteoblast Shn3 3'UTR firefly luciferase, 24 h. inhibition, % at 12.5 µM. 0.52% of 360,000 active;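 active = mean inhibition of at least 75% with every replicate also reaching 75%; inconclusive = mean inhibition at least 75% but some replicate below; inactive = mean inhibition below 75%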
PAX8 reporter – lowers PAX8-driven luciferase in RMG-I cells. RMG-I TPO-luciferase reporter, SteadyGlo, 24 h. inhibition, % at 12.6 µM. 1.2% of 360,000 active. AID 652154;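 active = mean replicate inhibition at least 60% with every replicate also reaching 60%; inconclusive = only one of the two criteria is met; inactive = mean below 60% and not all replicates reaching 60%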;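 note: luciferase light reporting Pax8 driven TPO promoter activity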
MITF TRPM1 inh – MITF TRPM1 promoter inhibition in SK-MEL-5 cells | SK-MEL-5 TRPM1 promoter luciferase, 24 h | inhibition, % at 12.5 µM | 0.83% of 330,000 active;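 active = mean inhibition across replicates of 60% or more, whatever share of single replicates reaches that level; inconclusive = some that reach 60%, reason not given; inactive = mean inhibition across replicates below 60%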
EBV LMP1 NFkB – reduces LMP1-driven NF-kappaB luciferase signal; inhibition, % at 12.5 µM; 0.69% of 350,000 active; AID 504558; LMP1-induced NF-kappaB luciferase reporter cells, luminescence; in the data active = inhibition above about 41%; inconclusive = no clear call, values can overlap the other calls
Of the large screens only hits and unclear results are named; the others gave an inactive call. Rows were chosen to be rich in hits. Some 2.1% of all compounds tested hit in one or more screens of this group.

COc1ccc([Si](C)(C)[C@@H]2[C@@H](CCO)O[C@]3(C(=O)N(Cc4ccccc4)c4ccc(N5C(=O)c6cccc7cccc5c67)cc43)[C@H]2C)cc1	PAX8 reporter 88 (no result: aSyn UTR inh, Shn3 inh set2, MITF TRPM1 inh, EBV LMP1 NFkB)
Cc1ccccc1NC(=O)c1cnc2ccccn2c1=O	aSyn UTR inh 61.8 (no result: PAX8 reporter)
CC[C@@]1(C(=O)OC)N[C@H](CN(C)C(=O)c2ccc(C(C)(C)C)cc2)[C@@H]2C(=O)N(Cc3ccccc3)C(=O)[C@@H]21	none (no result: aSyn UTR inh)
CC(CN1CCCCC1)OC(=O)COc1ccc(Br)cc1 (configuration not stated)	none
O=C1NC[C@H](c2ccccc2)OC(=O)[C@@H](Cc2ccc(F)cc2)C/C=C\C[C@H]1CC(=O)N(CCO)Cc1ccccc1	PAX8 reporter 85.9 (no result: aSyn UTR inh)
COCC(=O)N1C[C@@H](C)[C@@H](OC)CN(C)C(=O)c2cc(NC(=O)c3ccc(OC)cc3)ccc2OC[C@H]1C	none (no result: aSyn UTR inh, Shn3 inh set2, MITF TRPM1 inh, EBV LMP1 NFkB)
COc1cccc(OCC(Cn2c(C)nc3ccccc32)OC(C)=O)c1 (configuration not stated)	none
Cc1ccc(S(=O)(=O)Nc2cccc3c2O[C@H](CN(C)Cc2ccc(Oc4ccccc4)cc2)[C@@H](C)CN([C@@H](C)CO)C3=O)cc1	none (no result: aSyn UTR inh, Shn3 inh set2, MITF TRPM1 inh, EBV LMP1 NFkB)
Clc1cccc(-c2nc3nc4ccccc4nc3n2Cc2ccccc2)c1	PAX8 reporter 84.9
Cc1cc(C)c2c(N)c3ccccc3nc2n1	MITF TRPM1 inh 66.2
COC(=O)c1ccc(NC(=O)c2nc(S(=O)(=O)Cc3cccc(C)c3)ncc2Cl)cc1	aSyn UTR inh inconclusive, Shn3 inh set2 94.5, MITF TRPM1 inh 94.0
CSc1nc(N)nc(SCC(=O)C23CC4CC(CC(C4)C2)C3)c1C#N	EBV LMP1 NFkB 69 (no result: PAX8 reporter)
CC(C)C[C@H]1CNC(=S)N1CC1CCCN1C[C@H](Cc1ccccc1)N1C[C@H](Cc2ccc(O)cc2)N(CC2CCCCCC2)C1=S (some centres not stated)	none (no result: aSyn UTR inh)
COc1ccc(C2CC(c3ccc(Br)cc3)=NN2C(=S)Nc2ccccc2)cc1 (configuration not stated)	PAX8 reporter 123.2
Cc1ccc(S(=O)(=O)/N=C2\C=C(NS(=O)(=O)c3ccccc3)C(=O)c3ccccc32)cc1	none (no result: aSyn UTR inh)
Cn1c(NC2CCCCC2)cc(=O)n(C)c1=O	none
O=C(c1cc(-c2ccc(Cl)cc2)on1)N1CCCC1	none
COc1ccc(/C=C2\SC(=S)N(CCC(=O)NC3C=CS(=O)(=O)C3)C2=O)cc1 (configuration not stated)	aSyn UTR inh 66
CCN1CCC(O)(/C=C/c2ccc(C(C)C)cc2)C(C(=O)/C=C/c2ccc(C(C)C)cc2)C1 (configuration not stated)	PAX8 reporter 63.6, MITF TRPM1 inh 66.5 (no result: aSyn UTR inh)
CC(C)C[C@H]1CNC(=S)N1C[C@H]1CCCN1C[C@H](Cc1ccc(O)cc1)N1C[C@H](Cc2ccc(O)cc2)N(CC2CCCCCC2)C1=S	PAX8 reporter 73.0 (no result: aSyn UTR inh, MITF TRPM1 inh, EBV LMP1 NFkB)
COc1cccc(C(=O)Nc2ccc3c(c2)OC[C@H](C)N(C)C[C@@H](C)[C@H](OC)CN(C)C3=O)c1	none (no result: aSyn UTR inh, Shn3 inh set2, MITF TRPM1 inh, EBV LMP1 NFkB)
Nn1c(-c2ccc(F)cc2)nc2ccccc2c1=O	none (no result: MITF TRPM1 inh)
COc1ccc(CS(=O)(=O)/C(Cl)=C(/Cl)C(=O)Nc2ccc(OC)nc2)cc1	Shn3 inh set2 97.7, MITF TRPM1 inh 94.0, EBV LMP1 NFkB 90.8 (no result: PAX8 reporter)
N#C[C@@H]1[C@H](c2ccccc2)[C@H](CO)N1C(=O)C1CCCC1	none (no result: aSyn UTR inh, Shn3 inh set2, MITF TRPM1 inh, EBV LMP1 NFkB)
O=C(Nc1ccc(S(=O)(=O)N2CCOCC2)cc1)c1cc(-c2cc(Cl)ccc2O)n[nH]1	PAX8 reporter 76
CN1C(=O)c2cc(NC(=O)C3CCOCC3)ccc2OC[C@H]2O[C@@H](CC(=O)NCCc3ccncc3)CC[C@H]21	none (no result: aSyn UTR inh, Shn3 inh set2, MITF TRPM1 inh, EBV LMP1 NFkB)
COc1ccc(/C=N/NC(=O)Cn2cnc3c2c(=O)n(C)c(=O)n3C)c(OC)c1OC	none (no result: MITF TRPM1 inh, EBV LMP1 NFkB)
CCc1ccc(NC(=O)c2noc(C(C)C)c2[N+](=O)[O-])cc1	none
CC(C)C[C@H]1CNC(=S)N1CC1CCN(CC2CCC(C(C)(C)C)CC2)CC1 (some centres not stated)	Shn3 inh set2 93 (no result: aSyn UTR inh)
Cc1nc(Nc2nc(CSc3ccc(Cl)cc3)cc(=O)[nH]2)nc2ccccc12	none
CCOc1ccc(CCN2C(=S)N([C@@H](CC(C)C)CN3CCCC3CN3C(=S)NC[C@@H]3Cc3ccc(O)cc3)C[C@@H]2Cc2ccc(O)cc2)cc1 (some centres not stated)	Shn3 inh set2 86.5 (no result: aSyn UTR inh)
CCCCCCCCNC(C)C(O)c1ccc(SC(C)C)cc1 (configuration not stated)	Shn3 inh set2 96.0, MITF TRPM1 inh 82.9
COc1ccc(C(=O)NCCN(C)C)c2nc3ccccc3cc12	Shn3 inh set2 93, MITF TRPM1 inh 95 (no result: aSyn UTR inh)
C=CCC[C@@H](Cc1ccc(F)cc1)C(=O)OC[C@@H](NC(=O)[C@@H](CC=C)CC(=O)N[C@@H](CO)Cc1ccccc1)C(C)(C)C	none (no result: aSyn UTR inh)
COc1ccc(/C=C2\CN(Cc3ccccc3)C/C(=C\c3ccc(OC)cc3OC)C2=O)c(OC)c1	PAX8 reporter 92.9
CN(C)S(=O)(=O)c1ccc(C(=O)Nc2nnc(-c3ccc4c(c3)CCCC4)o2)cc1	aSyn UTR inh 69.0
COc1ccc(CNC(=O)CCS(=O)(=O)c2ccc3c(c2)CCN3C(C)=O)cc1	none
CN(C1CCCCC1)S(=O)(=O)c1cccc(C(=O)OCC(=O)NC2CCCc3ccccc32)c1 (configuration not stated)	none
CCCOc1ccccc1N/C(=N/c1nc(C)cc(C)n1)NC(=O)COc1ccc(OC)cc1	Shn3 inh set2 91 (no result: PAX8 reporter)
Cc1cc(O)c(-c2cc(C(=O)Nc3ccc(S(=O)(=O)N4CCOCC4)cc3)[nH]n2)cc1C	PAX8 reporter 73
COc1nsnc1NS(=O)(=O)c1ccc(NC(=S)NC(=O)c2ccncc2)cc1	none
COc1ccc(/C=C2/SC(=S)N(CCCC(=O)Nc3cccc(O)c3)C2=O)cc1	PAX8 reporter 77
CC1Cc2ccccc2N1C(=S)NC(=O)c1ccc(Cl)cc1Cl (configuration not stated)	PAX8 reporter 62
O=C(NCCc1ccccc1)c1ccc2nccnc2c1	aSyn UTR inh 63.1, EBV LMP1 NFkB 50.2
CCc1ccc(NC(=O)C2CCN(S(=O)(=O)c3ccc4c(c3)NC(=O)C(C)S4)CC2)cc1 (configuration not stated)	Shn3 inh set2 90
C[C@H](CO)N1C[C@H](C)[C@@H](CN(C)CC2CCCC2)Oc2ncc(-c3cccc(F)c3)cc2C1=O	none (no result: aSyn UTR inh, Shn3 inh set2, MITF TRPM1 inh, EBV LMP1 NFkB)
CCCOc1ccc(C(=O)NNC(=S)NC(C)=O)cc1	aSyn UTR inh 67.7
COc1cc2nc(SCc3ccc(F)cc3)n(Cc3cccs3)c(=N)c2cc1OC	none (no result: PAX8 reporter)
O=C(C1CC(=O)N(c2ccc3c(c2)OCCO3)C1)N1CCN(S(=O)(=O)c2ccc(F)cc2)CC1 (configuration not stated)	EBV LMP1 NFkB 53 (no result: aSyn UTR inh)
Clc1ccc(C2=Nn3c(nnc3-c3n[nH]c4c3CCC4)SC2)cc1	none (no result: PAX8 reporter)
Cc1ccc(S(=O)(=O)CCc2nnc(NC(=O)c3cnccn3)s2)cc1	none (no result: PAX8 reporter)
CN(C(=O)C(Cl)Cl)c1ccc(OC(=O)c2ccco2)cc1	none
NS(=O)(=O)c1ccc(CNC(=O)NC2(c3ccccc3)CC2)cc1	none
C[C@H]1CCCCO[C@@H](CN(C)C(=O)NC2CCCCC2)[C@@H](C)CN([C@@H](C)CO)C(=O)c2cc(NC(=O)Nc3ccc(C(F)(F)F)cc3)ccc2O1	PAX8 reporter 87.9 (no result: aSyn UTR inh, Shn3 inh set2, MITF TRPM1 inh, EBV LMP1 NFkB)
CCOC(=O)NC(=O)CSc1nc2ccc(OCC)cc2[nH]1	none
Cc1ccc(S(=O)(=O)N[C@H](C(=O)N2CCC(C(=O)N[C@@H](CC(=O)O)C(=O)O)CC2)C(C)C)cc1	EBV LMP1 NFkB 74.4 (no result: PAX8 reporter)
Cc1cccc(NC(=O)C2CCN(S(=O)(=O)c3cccc4nsnc34)CC2)n1	none
CCCCCCn1ccc(=N)cc1	Shn3 inh set2 86.4 (no result: PAX8 reporter)
CN1C(C(=O)NCc2cccc(C(F)(F)F)c2)CC2Cn3c(nc4ccccc43)C21 (configuration not stated)	none
O=C(c1ccc(F)cc1)N1C[C@@H]2N[C@H](C1)C2c1ccc(-c2cncnc2)cc1 (some centres not stated)	none (no result: aSyn UTR inh, Shn3 inh set2, MITF TRPM1 inh, EBV LMP1 NFkB)
